# A number with no mark means an inactive call. Results filed as inconclusive are left out. A call without a number means that no potency is given here. Calls of active or inactive are those of the source. Calls come from the whole dose curve; as a rule, active = well fitted curve in the direction sought with a large enough effect; inconclusive = small, poorly fitted or top-dose-only effect, or another doubt; inactive = no such curve, though single readings can be large; an effect the other way counts as inactive or inconclusive.
# Assays:
# [1] = biological target: Cytochrome P450 3A4 (Homo sapiens) (UniProt P08684); assay: qHTS for inhibitors of CYP3A4 against the NCATS DSHEA and TCM libraries (AID 1919971); settings: recombinant CYP3A4 enzyme activity, luminescence qHTS; series mostly up to 34.1 µM;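 note: inhibition lowers luminescence from luciferin made by CYP3A4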
# Sequence of Cytochrome P450 3A4 (Homo sapiens) (P08684 whole entry, looked up): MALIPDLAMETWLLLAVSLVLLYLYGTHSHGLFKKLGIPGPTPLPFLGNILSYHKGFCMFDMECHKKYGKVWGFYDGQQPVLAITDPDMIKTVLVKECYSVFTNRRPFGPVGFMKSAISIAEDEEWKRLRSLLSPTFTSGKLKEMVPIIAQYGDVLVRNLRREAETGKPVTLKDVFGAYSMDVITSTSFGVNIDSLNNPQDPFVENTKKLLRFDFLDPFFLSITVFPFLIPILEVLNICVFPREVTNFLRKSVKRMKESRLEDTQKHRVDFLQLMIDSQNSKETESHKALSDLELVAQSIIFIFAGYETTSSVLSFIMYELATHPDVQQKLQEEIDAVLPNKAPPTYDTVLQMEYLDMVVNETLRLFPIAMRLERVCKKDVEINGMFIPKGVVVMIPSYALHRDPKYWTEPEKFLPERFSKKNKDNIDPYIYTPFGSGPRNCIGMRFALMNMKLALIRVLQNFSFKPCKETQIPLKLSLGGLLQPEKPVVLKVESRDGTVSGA
# Summary of the method: (§1)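 Substances were tested against enzyme with a pro-luciferin substrate; minus-enzyme wells served as background. After NADPH-initiated oxidation (30-45 min, RT), light was generated with P450-Glo reagent.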
# [2] = biological target: Cytochrome P450 2C9 (Homo sapiens) (UniProt P11712); assay: qHTS for inhibitors of CYP2C9 against the NCATS DSHEA and TCM libraries (AID 1919973); settings: recombinant CYP2C9 enzyme activity, luminescence; series mostly up to 34.1 µM; note: potency is the fitted concentration of half-maximal effect
# Sequence of Cytochrome P450 2C9 (Homo sapiens) (P11712 whole entry, looked up): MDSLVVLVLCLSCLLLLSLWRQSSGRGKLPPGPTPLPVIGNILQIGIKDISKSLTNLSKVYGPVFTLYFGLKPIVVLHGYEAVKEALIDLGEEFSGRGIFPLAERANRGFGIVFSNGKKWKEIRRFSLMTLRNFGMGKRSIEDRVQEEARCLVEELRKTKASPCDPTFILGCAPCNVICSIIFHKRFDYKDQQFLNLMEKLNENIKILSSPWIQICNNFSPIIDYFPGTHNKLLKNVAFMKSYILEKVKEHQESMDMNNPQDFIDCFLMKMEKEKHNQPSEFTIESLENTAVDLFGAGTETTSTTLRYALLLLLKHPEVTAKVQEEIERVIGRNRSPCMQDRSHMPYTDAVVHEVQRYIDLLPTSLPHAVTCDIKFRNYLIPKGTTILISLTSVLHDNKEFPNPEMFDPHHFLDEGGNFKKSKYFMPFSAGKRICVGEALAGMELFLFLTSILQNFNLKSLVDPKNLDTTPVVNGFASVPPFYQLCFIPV
# Summary of the method: as §1
# [3] = KB-3-1 P-gp reporter qHTS against the NCATS DSHEA and TCM libraries (AID 1919975); settings: KB-3-1 parental cells, CellTiter-Glo luminescence viability, 72 h; series mostly up to 26.1 µM
# Summary of the method: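 KB-3-1 parental line, 1536-well qHTS: cells seeded, ~4 h attachment, pintool compound addition, ~72 h at 37C, then CellTiter-Glo, 30 min RT, luminescence. Concentration-response format.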
# [4] = qHTS Counterscreen for compound interference against the NCATS DSHEA and TCM libraries (AID 1919978); settings: firefly luciferase detection reagent interference, luminescence;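 note: compounds preincubated with 1 µM D-luciferin or buffer before detection reagent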
# Summary of the method: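 Compounds, titrated from 19.5 nM to 39.8 uM final, were pinned onto 1 uM D-luciferin or plain 100 mM potassium phosphate. After 15 min at room temperature, luciferin detection reagent was added for 30 min before the luminescence read.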
# [5] = Dual reporter qHTS for agonist of Pregnane X Receptor (hPXR) against the NCATS DSHEA and TCM libraries: Fluorescence readout (AID 1920058); settings: PXR dual reporter cells; series mostly up to 40 µM; note: potency is the fitted concentration of half-maximal effect
# Summary of the method: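 Fluorescence read-out for cell viability: CellTiter-Fluor, 1 h at 37 °C, Ex/Em 405/540 nm. This followed ~24 h treatment of hPXR-Luc HepG2 cells with substances in agonist mode.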
# [6] = biological target: Nuclear receptor subfamily 1 group I member 2 (Homo sapiens) (UniProt O75469); assay: Dual reporter qHTS for agonist of Pregnane X Receptor (hPXR) against the NCATS DSHEA and TCM libraries: Luminescence readout (AID 1920059); settings: hPXR dual reporter cells, luciferase luminescence agonist; series mostly up to 40 µM; note: potency is the fitted concentration of half-maximal effect
# Sequence of Nuclear receptor subfamily 1 group I member 2 (Homo sapiens) (O75469 whole entry, looked up): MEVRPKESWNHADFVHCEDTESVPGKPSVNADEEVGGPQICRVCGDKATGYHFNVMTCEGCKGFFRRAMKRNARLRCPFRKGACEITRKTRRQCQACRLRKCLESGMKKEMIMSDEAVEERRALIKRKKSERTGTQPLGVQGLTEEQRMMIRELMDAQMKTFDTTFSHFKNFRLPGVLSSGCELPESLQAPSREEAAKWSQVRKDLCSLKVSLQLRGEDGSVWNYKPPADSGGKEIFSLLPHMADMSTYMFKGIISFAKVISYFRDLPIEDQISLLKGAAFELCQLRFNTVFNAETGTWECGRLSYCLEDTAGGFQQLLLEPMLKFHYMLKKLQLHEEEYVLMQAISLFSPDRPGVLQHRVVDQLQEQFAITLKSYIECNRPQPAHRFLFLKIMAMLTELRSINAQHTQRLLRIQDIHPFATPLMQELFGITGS
# Summary of the method: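 hPXR-LucHepG2 cells in phenol red-free DMEM with 5% charcoal-stripped FBS, 2000 cells/well, attached 5 h, then exposed 24 h at 37C to compounds; rifampicin as positive agonist control (2.8 nM–92 uM). Luciferase luminescence read.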
# [7] = biological target: Nuclear receptor subfamily 1 group I member 2 (Homo sapiens) (UniProt O75469); assay: Dual reporter qHTS for antagonist of Pregnane X Receptor (hPXR) against the NCATS DSHEA and TCM libraries: Luminescence Readout (AID 1920060); settings: hPXR dual reporter cells, luciferase luminescence, antagonist mode; series mostly up to 40 µM;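 note: HepG2 cells carrying hPXR luciferase reporter stimulated with rifampicin at 2 µM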
# Summary of the method: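 Antagonist mode: rifampicin 2 uM final co-added with compounds to hPXR-LucHepG2 cells for 24 h at 37C. Viability by CellTiter-Fluor, Ex/Em 405/540 nm, 1 h; reporter by ONE-Glo luminescence.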
# [8] = biological target: Cytochrome P450 2D6 (Homo sapiens) (UniProt P10635); assay: qHTS for inhibitors of CYP2D6 against the NCATS DSHEA and TCM libraries (AID 1919972); settings: CYP2D6 enzymatic inhibition, luminescence qHTS; series mostly up to 34.1 µM
# Sequence of Cytochrome P450 2D6 (Homo sapiens) (P10635 whole entry, looked up): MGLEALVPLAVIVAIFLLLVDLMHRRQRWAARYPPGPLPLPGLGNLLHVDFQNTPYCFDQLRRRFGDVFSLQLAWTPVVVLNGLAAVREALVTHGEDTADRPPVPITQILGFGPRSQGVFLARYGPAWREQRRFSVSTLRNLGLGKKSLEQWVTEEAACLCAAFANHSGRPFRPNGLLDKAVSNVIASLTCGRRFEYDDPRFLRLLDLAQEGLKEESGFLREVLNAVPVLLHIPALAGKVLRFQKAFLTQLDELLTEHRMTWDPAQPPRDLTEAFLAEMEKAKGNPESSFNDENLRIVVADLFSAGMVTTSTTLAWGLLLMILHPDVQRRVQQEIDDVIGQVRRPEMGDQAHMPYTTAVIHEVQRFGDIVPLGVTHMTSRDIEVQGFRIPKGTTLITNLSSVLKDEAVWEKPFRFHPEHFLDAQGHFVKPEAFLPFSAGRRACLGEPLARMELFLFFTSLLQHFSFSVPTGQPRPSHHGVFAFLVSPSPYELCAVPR
# Excerpt: Assay Development and Screening Technology Laboratory (ADST)
# National Center for Advancing Translational Sciences (NCATS), Rockville, MD
# National Institute of Health (NIH), Bethesda, Maryland
# Dietary Supplements and Natural Products have minor oversight of their safety and efficacy. We assembled a collection of Dietary Supplements and Natural Products (DSNP) as well as Traditional Chinese Medicinal (TCM) Plant extracts, which were screened against an in vitro panel of assays, including a liver cytochrome p450 enzyme panel, CAR/PXR signaling pathways, and P-gp transporter assays, to assess their activity. This pipeline facilitated the interrogation of Natural Product-Drug Interaction (NaPDI) through prominent metabolizing pathways. In addition, we compared the activity profiles of the DSNP/TCM substances with those of an approved drug collection. Many of the approved drugs have well-annotated mechanisms of action (MOA) while the MOAs for most of the DSNP and TCM samples remain unknown. Based on the premise that compounds with similar activity profiles tend to share similar targets or MOA, we clustered the library activity profiles to identify overlap with the NCATS Pharmaceutical Collection to predict the MOAs of the DSNP/TCM substances. Overall, we highlight four significant bioactivity profiles (measured by p-values) as examples of this prediction. To assess broad cytotoxicity, we employed screening against a HepG2 cell line. In addition, transporter-mediated drug interactions are utilized in the characterization of DDIs using a P-glycoprotein (P-gp) assays. To profile potential P-gp activity, a differential cell viability was measured against two cell lines: a parental KB-3-1 human cervical adenocarcinoma cell line and the drug-resistant subline KB-8-5-11 that overexpresses P-gp.
# To this end, we profiled both collections for potential CAR and/or PXR activity, employing a previously published 1536-well qHTS assay.
# [1] […]
# 9; Read; Luminescence; ViewLux plate reader. […]
# [9] = biological target: Cytochrome P450 2C19 (Homo sapiens) (UniProt P33261); assay: qHTS for inhibitors of CYP2C19 against the NCATS DSHEA and TCM libraries (AID 1919974); settings: CYP2C19 enzyme inhibition, luminescence qHTS; series mostly up to 34.1 µM;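 note: luminescence from luciferin released by CYP2C19 oxidation of a pro-luciferin substrate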; note: potency is the fitted concentration of half-maximal effect
# Sequence of Cytochrome P450 2C19 (Homo sapiens) (P33261 whole entry, looked up): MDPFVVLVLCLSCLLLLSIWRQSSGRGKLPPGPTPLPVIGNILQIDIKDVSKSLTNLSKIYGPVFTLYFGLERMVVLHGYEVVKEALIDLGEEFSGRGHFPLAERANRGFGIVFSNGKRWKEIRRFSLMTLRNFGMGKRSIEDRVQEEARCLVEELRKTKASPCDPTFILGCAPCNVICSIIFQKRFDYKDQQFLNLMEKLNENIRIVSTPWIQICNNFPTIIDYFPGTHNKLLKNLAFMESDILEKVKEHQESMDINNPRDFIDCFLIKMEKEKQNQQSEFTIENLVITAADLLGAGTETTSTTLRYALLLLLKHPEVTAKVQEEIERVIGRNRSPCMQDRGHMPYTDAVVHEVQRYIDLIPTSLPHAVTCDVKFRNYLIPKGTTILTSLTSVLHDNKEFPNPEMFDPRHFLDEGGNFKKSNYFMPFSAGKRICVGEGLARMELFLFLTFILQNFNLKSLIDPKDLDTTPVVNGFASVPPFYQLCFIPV
# Summary of the method: as §1
# [10] = biological target: Cytochrome P450 1A2 (Homo sapiens) (UniProt P05177); assay: qHTS for inhibitors of CYPIA2 against the NCATS DSHEA and TCM libraries (AID 1919976); settings: recombinant CYP1A2 enzyme activity, luminescence; series mostly up to 37 µM
# Sequence of Cytochrome P450 1A2 (Homo sapiens) (P05177 whole entry, looked up): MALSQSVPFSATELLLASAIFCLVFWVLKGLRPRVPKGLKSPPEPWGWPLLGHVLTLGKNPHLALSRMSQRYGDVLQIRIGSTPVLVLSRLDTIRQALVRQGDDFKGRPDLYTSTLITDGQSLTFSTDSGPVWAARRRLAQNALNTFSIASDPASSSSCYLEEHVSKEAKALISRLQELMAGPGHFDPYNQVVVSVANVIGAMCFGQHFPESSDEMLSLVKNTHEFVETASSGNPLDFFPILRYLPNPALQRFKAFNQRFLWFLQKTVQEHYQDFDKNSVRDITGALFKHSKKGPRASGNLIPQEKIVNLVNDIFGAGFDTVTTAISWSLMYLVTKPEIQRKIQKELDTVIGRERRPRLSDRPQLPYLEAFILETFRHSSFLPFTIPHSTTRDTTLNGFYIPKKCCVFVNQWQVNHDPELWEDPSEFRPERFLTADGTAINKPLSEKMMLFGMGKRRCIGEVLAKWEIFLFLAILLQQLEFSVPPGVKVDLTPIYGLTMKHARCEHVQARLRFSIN
# Summary of the method: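 Luminescence read-out: pro-luciferin converted to D-luciferin by CYP1A2, detected with P450-Glo reagent after 30 min RT. Enzyme plus substrate got compounds for 15 min RT; NADPH regeneration solution (final 1x) started a 30-45 min reaction, light-protected.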
SMILES,outcome [1],Potency [2],outcome [3],max response [4],Potency [5],Potency [6],outcome [7],outcome [8],Potency [9],outcome [10]
Cc1cc2nc3c(=O)[nH]c(=O)nc-3n(CC(O)C(O)C(O)CO)c2cc1C (stereo unspecified),inactive,inactive,inactive,1.01%,28.2 µM (active),inactive,inactive,–,–,–
CC(C)(CO)[C@@H](O)C(=O)NCCC(=O)O,inactive,–,inactive,-1.56%,inactive,11.2 µM (active),inactive,inactive,–,–
OC[C@H]1O[C@@H](OCCc2ccc(O)cc2)[C@H](O)[C@@H](O)[C@H]1O,inactive,inactive,inactive,1.11%,inactive,inactive,inactive,inactive,inactive,inactive
O=c1cc(-c2ccc(O)c(O)c2)oc2cc(O)cc(O)c12,–,11.2 µM (active),inactive,-0.391%,inactive,–,inactive,inactive,7.94 µM (active),–

# Source: PubChem BioAssay (NCATS)
